From article PMC4336329 (PLoS ONE, 2015)
The whole screen tested about 310,000 compounds, of which about 14,000 (4.5%) showed an effect of 50% or more. The effect is printed as a negative number. What follows is part of a selection rich in strong results, with near analogues and random picks from the rest.

target: human ether-à-go-go-related gene (hERG) potassium channel (human, UniProt Q12809); experiment: primary screen, population patch clamp on CHO cells stably expressing hERG; higher = less effect of the substance
Sequence (Q12809 whole entry, looked up): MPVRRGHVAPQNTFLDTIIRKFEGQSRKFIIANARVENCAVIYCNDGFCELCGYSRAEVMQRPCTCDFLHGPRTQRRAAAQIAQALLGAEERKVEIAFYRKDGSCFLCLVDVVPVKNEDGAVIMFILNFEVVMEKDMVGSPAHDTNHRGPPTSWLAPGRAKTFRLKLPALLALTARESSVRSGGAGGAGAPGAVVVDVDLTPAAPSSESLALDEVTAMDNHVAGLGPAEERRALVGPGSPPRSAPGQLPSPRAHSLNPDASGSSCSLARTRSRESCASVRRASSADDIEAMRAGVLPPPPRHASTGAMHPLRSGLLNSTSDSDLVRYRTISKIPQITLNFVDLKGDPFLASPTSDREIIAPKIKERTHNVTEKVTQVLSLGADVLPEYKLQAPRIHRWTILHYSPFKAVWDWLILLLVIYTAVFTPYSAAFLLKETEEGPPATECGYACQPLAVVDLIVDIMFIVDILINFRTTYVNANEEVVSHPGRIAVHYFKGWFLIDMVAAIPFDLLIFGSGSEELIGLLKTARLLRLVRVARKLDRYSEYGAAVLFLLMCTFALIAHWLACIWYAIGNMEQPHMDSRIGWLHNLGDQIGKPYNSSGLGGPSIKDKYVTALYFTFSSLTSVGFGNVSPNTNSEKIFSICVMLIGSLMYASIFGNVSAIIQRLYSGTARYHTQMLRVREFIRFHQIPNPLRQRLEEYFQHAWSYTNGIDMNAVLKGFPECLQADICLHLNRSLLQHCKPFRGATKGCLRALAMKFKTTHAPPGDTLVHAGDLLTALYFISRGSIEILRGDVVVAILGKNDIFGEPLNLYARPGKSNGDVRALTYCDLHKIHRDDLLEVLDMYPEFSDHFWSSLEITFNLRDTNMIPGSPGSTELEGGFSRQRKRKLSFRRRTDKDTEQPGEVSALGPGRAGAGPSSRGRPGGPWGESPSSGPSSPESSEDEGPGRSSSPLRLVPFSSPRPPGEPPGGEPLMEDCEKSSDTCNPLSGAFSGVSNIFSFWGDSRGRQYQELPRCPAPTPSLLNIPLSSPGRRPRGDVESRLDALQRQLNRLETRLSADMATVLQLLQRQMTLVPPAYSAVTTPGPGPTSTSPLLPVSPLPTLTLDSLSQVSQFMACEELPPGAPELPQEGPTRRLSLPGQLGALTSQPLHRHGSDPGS
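Also: peak tail current of the secondary pulse compared with the same well before compound.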

| Structure (SMILES) | hERG current change (%, negative = inhibition) at 10uM |
| --- | --- |
| Cc1cc2cc(CN(Cc3ccc4c(c3)OCO4)C(=O)c3ccco3)c(=O)[nH]c2cc1C | -25% |
| O=C(C1CCCN(S(=O)(=O)c2ccc(F)cc2)C1)N1CCCCC1 (centres unmarked) | 6.09% |
| CC1CC(=S)Nc2ccccc2S1 (centres unmarked) | 11.1% |
| COc1ccc(NC(=O)COC(=O)c2c3c(nc4ccccc24)CCCC3)cc1Cl | 9.73% |
| O=C(NCc1ccc2c(c1)OCO2)c1ccc(CN2CCc3ccccc3C2)cc1 | -52.5% |
| O=C(NCC1CCCO1)c1ccc2c(=O)n(Cc3ccco3)c(SCC(=O)N3CCCC3)nc2c1 (centres unmarked) | -79.3% |
| CC1CCN(CCc2nc3cc(NC(=O)NC4CCCCC4)ccc3n2C)CC1 | -15.1% |
| C[C@H](C(=O)NCc1ccccc1)C(=O)c1ccccc1 | 18% |
| COc1ccc(C(C(=O)NC2CCCCC2)N(C(=O)c2snc(C(N)=O)c2N)c2ccccc2OC)cc1 (centres unmarked) | 11.4% |
| CCC(C)[C@H](N)c1nnc(SCC(=O)c2ccc(Cl)cc2)o1 (some centres unmarked) | -52.5% |
| COc1ccccc1N1CCN(C(=O)CSc2ncccc2-c2nc3ccccc3[nH]2)CC1 | -23.7% |
| CN1CCN(C(=O)c2cccc(S(=O)(=O)N3CCCCC3)c2)CC1 | -7.44% |
| CCn1cc(C(=O)NCCCN2CC(C)CC(C)C2)c(=O)c2cc(S(=O)(=O)N(C)C)ccc21 (centres unmarked) | -55.5% |
| CCN(CCNC(=O)C1CCN(Cc2nc(-c3ccc(Cl)cc3)oc2C)CC1)c1ccccc1 | -65.9% |
| Nc1nc(CN2CCN(Cc3ccccc3)CC2)nc(Nc2ccc3c(c2)OCCO3)n1 | -74.8% |
| Cc1ccccc1NC(=S)N1CCC(C(=O)c2ccc(F)cc2)CC1 | -45% |
| O=C(NC1CC2CCC(C1)N2Cc1ccccc1)c1ccccc1Br (centres unmarked) | -20.1% |
| Cc1ccnc(NC(=O)CCCc2ccccc2)c1 | 13% |
| O=C(NCC1CCCN(Cc2ccc3c(c2)OCCO3)C1)c1ccc2c(c1)OCO2 (centres unmarked) | -18.8% |
| CN(CC1CCN(CCc2cccc(C(F)(F)F)c2)CC1)C(=O)c1ccccc1 | -68.5% |
| COCC1CCN(C(=O)c2oc3c(F)cccc3c2C)C1 (centres unmarked) | 0.639% |
| CCCn1c(NCc2ccc(C)o2)nc2ccccc21 | -24.1% |
| Cc1onc(-c2ccccc2Cl)c1C(=O)OCC(=O)N1CCN(c2ccccc2)CC1 | -16.1% |

| Structure (SMILES) | hERG current change (%, negative = inhibition) at 10uM |
| --- | --- |
| O=C(Cc1ccc(Cl)cc1)Nc1cc(S(=O)(=O)N2CCOCC2)ccc1N1CCCC1 | -37.3% |
| COc1ccc(CN(C)C(=O)Cn2ccc(NC(=O)OCc3ccccc3)nc2=O)cc1OC | -20.4% |
| O.O=C(OCC1OC2C(Oc3nc(=O)ccn32)C1O)c1ccccc1 (centres unmarked) | -0.213% |
| COc1ccc(N=NC2=C(O)CC(C)(C)CC2=O)cc1 | -9.39% |
| O=C(CSc1nc2ccccc2c(=O)n1-c1ccc(F)c(Cl)c1)Nc1cccc(S(=O)(=O)N2CCOCC2)c1 | 21.8% |
| CCOc1ccc(S(=O)(=O)N2CCc3ccccc3C2)cc1 | 9.5% |
| Fc1ccc2c(c1)nnn2C1CCN(Cc2ccccc2)CC1 | -61.4% |
| CCn1c(=O)cc(OCC(=O)NCCC(C)C)c2ccccc21 | 0.0582% |
| CN(C)CCNC(=O)Cn1ccc2cc(S(=O)(=O)N3CCCCC3)ccc21 | 8.47% |
| O=C(c1ccc2c(c1)OCO2)C1CCCN(Cc2ccc(OC(F)F)cc2)C1 (centres unmarked) | -85.7% |
| COCCN(C(=O)c1ccccc1)c1nc(-c2ccc(OC)cc2)cs1 | 28.5% |
| O=c1c2[nH]c3ccc(F)cc3c2ncn1CCN1CCN(Cc2ccccc2)CC1 | -63.2% |
| CCOC(=O)NC(=O)CSc1nc2ccc(C)cc2[nH]1 | 8.02% |
| Oc1c(C(Nc2cccc(C(F)(F)F)c2)c2ccncc2)ccc2cccnc12 (centres unmarked) | 12.3% |
| CCOc1ccc(C(=O)NCC(=O)OCC(=O)Nc2ccccc2OC)cc1 | -18.1% |
| O=C(c1ccc(F)cc1)C1CCN(Cc2cn[nH]c2-c2ccc(F)cc2)CC1 | -75.2% |
| COc1ccc(NC(=O)CCNS(=O)(=O)c2ccc(NC(C)=O)cc2)cc1Cl | 22.8% |
| COC(=O)c1ccc(CN2CCCC(C(=O)Nc3cccc(-n4cnnn4)c3)C2)cc1 (centres unmarked) | -47.7% |
| CCN1CCN(Cc2cc(C(C)(C)C)c(O)c(C(C)(C)C)c2)CC1 | -26.5% |
| CCc1cc2c(=O)n(Cc3ccco3)c(SCC(=O)NC3CCS(=O)(=O)C3)nc2s1 (centres unmarked) | -72.2% |
| CCc1noc(C)c1C(=O)N1CCCC(CCC(=O)NCc2ccc(F)c(F)c2)C1 (centres unmarked) | -0.135% |
| Cc1ccccc1OCCOc1cccc(/C=N/NC(=O)Cc2nnc(N)s2)c1 | 14.2% |
| Cc1cccc(-n2c(SCC(=O)NC3CCCC3)nnc2-c2ccoc2C)c1 | -83.2% |

| Structure (SMILES) | hERG current change (%, negative = inhibition) at 10uM |
| --- | --- |
| COc1ccc(N2CCN(C(=O)c3ccc(Cl)c(S(=O)(=O)N4CCCC4)c3)CC2)cc1 | -31.6% |
| Cc1ccc(C(C2=C(O)CC(C)(C)CC2=O)C2C(=O)CC(C)(C)CC2=O)s1 (centres unmarked) | 14.9% |
| O=C(c1cc(COc2cccc(C(F)(F)F)c2)on1)N1CCC(c2ccncc2)CC1 | -78.8% |
| CC(NC(=O)C(=O)NCCCn1ccnc1)c1ccccc1 (centres unmarked) | 15.6% |
| COc1cccc(NC(=O)CSc2nc3c([nH]c4ccccc43)c(=O)n2C)c1 | 16.4% |
| COc1ccccc1N1CCN(C(=O)c2ccc(S(=O)(=O)N3CCCCCC3)cc2)CC1 | -39.8% |
| CN1CCN(Cc2nc(Cc3cccc(F)c3)no2)CC1c1ccccc1 (centres unmarked) | -18.2% |
| O=C(COC(=O)c1cccc(F)c1)NC1CC1 | 41.8% |
| O=C(COC(=O)CCc1nc2ccccc2s1)NC(=O)NCc1ccco1 | -11.4% |
| COc1cc(OC)c2ccc(=O)oc2c1C(CCN1CCCC(C)C1)c1ccc2c(c1)OCO2 (centres unmarked) | -61% |
| Cc1c(C(=O)Nc2c(F)cccc2F)sc2ncnc(N3CCN(c4ccccc4)CC3)c12 | -12.2% |
| Cc1ccc(C(CNC(=O)Nc2ccccc2)N2CCN(C)CC2)cc1 (centres unmarked) | -28.9% |
| COP(=O)(NS(=O)(=O)c1ccccc1)OC | 19.9% |
| CCN1CCN(c2nc(NCCO)c3ccccc3n2)CC1.Cl | -16.7% |
| CN(Cc1nccn1C)C(=O)c1ccc(OC2CCN(CCc3ccccc3)CC2)cc1 | -38.3% |
| COc1ccccc1N1CCN(CCc2ccccc2)CC1 | -59.4% |
| CCc1ccc(N(CC(=O)NC(C)(C)C)C(=O)CNC(=O)c2cccs2)cc1 | 15.5% |
| CC(C)N1CCN(Cc2ccc(OCc3ccccc3)cc2)CC1CCO (centres unmarked) | -51.6% |
| CC(O)CNC(=O)C1CCN(Cc2ccc(OCc3ccccc3)cc2)CC1.O=C(O)C(=O)O (centres unmarked) | -33.2% |
| CCc1nnc(SCC(=O)Nc2ccccc2)n1CC1CCCO1 (centres unmarked) | 2.61% |
| Cc1cc2c(NC(=O)Nc3ccc(C(F)(F)F)cc3)cccc2nn1 | -2.37% |
| CCOC(=O)C1=C(CSc2n[nH]c(N)n2)NC(=O)NC1C (centres unmarked) | 3.79% |
| COc1ccc(CCN2C(=O)N(c3ccc(OC)cc3)C(=O)C2CC(=O)Nc2ccc(OC)cc2)cc1 (centres unmarked) | 7.46% |

| Structure (SMILES) | hERG current change (%, negative = inhibition) at 10uM |
| --- | --- |
| O=C(O)CCCNC(=O)/C=C/c1ccco1 | 12.5% |
| O=C(NCC1CCN(Cc2cccc(Cl)c2)CC1)C1CCCN(c2ncnc3c2nc2n3CCCCC2)C1 (centres unmarked) | -44.5% |
| C=CCSc1ncnc2sc(C)c(C)c12 | 9.87% |
| CCOC(=O)c1c(C)[nH]c(C(=O)N/N=C/c2ccc(OC)c(OC)c2)c1C | 12.7% |
| O[C@H]1c2ccccc2[C@H](Cc2cncs2)[C@@H]1Br | 0.746% |
| N#Cc1nc(COc2ccc(F)cc2)oc1N1CCCC1 | -46.7% |
| Cc1ccc(S(=O)(=O)N(C)C)cc1NC(=O)C1CCCCC1 | -1.12% |
| COc1ccc(C(=O)NNC(=O)c2ccncc2)cc1[N+](=O)[O-] | 25.2% |
| CCCCCN=CC1=C(O)CC(c2ccccc2)CC1=O (centres unmarked) | -6.98% |
| CCO[C@@H]1OC(C(=O)N2CCOCC2)=C[C@H](C2CC2)[C@H]1CCCO | 11.6% |
| COc1cc(OC)c2ccc(=O)oc2c1C(CCN1CCCCC1)c1ccc(N(C)C)cc1 (centres unmarked) | -16% |
| O=C(NC(=S)Nc1ccccc1[N+](=O)[O-])c1ccccc1 | 6.17% |
| COCCn1c(SCC(=O)N2CCCCC2)nc2cccnc21 | -1.5% |
| CCN(C1CCS(=O)(=O)C1)S(=O)(=O)c1cccs1 (centres unmarked) | 14.8% |
| O=C(CCNC(=O)c1ccc([N+](=O)[O-])cc1)Nc1cc(Cl)ccc1N1CCOCC1 | -69.9% |
| CC(=O)n1nc(-c2cccnc2)nc1N | -7.75% |
| CCOc1ccccc1N(C(=O)c1snc(C(N)=O)c1N)C(C(=O)NCCC(C)C)c1ccco1 (centres unmarked) | -22.2% |
| CCCc1cc(=O)oc2c3c(cc(OCC(=O)NCCCn4ccnc4)c12)OC(C)(C)CC3 | -73.9% |
| O=C(CN1CCN(S(=O)(=O)c2ccc(Cl)cc2)CC1)NCc1cccs1 | -59.1% |
| CCOCCCN(C(=O)c1snc(C(N)=O)c1N)C(C(=O)NCCC(C)C)c1ccc(F)cc1 (centres unmarked) | -23.6% |
